The source of these data is PubChem BioAssay AID488969 (Vanderbilt High Throughput Screening Facility, 2010).

Over roughly 110,000 compounds, “z-score” has its median near -0.1; the highest 2% begin near 2. The list comes from a sample in which the highest values are over-represented; it also holds similar structures and randomly drawn compounds. The source made the active and inactive calls.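 How the source made its calls: active means z-score in the third read window above 3 or below -3; inactive means the rest.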

Chain of Metabotropic glutamate receptor 8 (Rattus norvegicus) (P70579 whole entry, looked up): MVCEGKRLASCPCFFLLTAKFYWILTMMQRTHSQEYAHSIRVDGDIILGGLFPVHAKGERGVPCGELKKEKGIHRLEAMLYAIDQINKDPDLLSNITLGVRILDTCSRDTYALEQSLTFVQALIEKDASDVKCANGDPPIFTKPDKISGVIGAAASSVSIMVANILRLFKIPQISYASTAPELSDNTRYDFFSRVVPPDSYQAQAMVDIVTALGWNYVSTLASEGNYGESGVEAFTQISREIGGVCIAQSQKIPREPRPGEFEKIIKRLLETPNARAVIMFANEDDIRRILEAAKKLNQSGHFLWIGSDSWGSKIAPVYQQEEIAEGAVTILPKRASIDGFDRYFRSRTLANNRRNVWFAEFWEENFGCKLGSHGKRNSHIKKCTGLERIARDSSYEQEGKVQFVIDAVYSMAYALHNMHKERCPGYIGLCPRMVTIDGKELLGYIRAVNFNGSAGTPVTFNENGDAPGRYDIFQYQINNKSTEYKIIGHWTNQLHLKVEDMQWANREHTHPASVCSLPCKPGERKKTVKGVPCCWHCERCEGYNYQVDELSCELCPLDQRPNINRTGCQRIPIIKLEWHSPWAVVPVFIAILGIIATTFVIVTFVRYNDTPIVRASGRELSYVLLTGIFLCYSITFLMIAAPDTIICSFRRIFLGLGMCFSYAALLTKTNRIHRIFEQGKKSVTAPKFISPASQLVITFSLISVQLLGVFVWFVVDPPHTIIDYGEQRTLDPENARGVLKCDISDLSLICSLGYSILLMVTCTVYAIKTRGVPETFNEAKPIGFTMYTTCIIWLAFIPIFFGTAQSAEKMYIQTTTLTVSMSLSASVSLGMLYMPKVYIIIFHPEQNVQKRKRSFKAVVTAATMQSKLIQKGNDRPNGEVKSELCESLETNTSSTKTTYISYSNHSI

This assay concerns the target Metabotropic glutamate receptor 8 (Rattus norvegicus) (UniProt P70579). Nature of the assay: rat mGluR8 modulators via GIRK flux, primary screen, cell-based, thallium flux, HTS (AID 488969). The following applies: HEK293 rat mGluR8, GIRK (G protein-gated inwardly rectifying potassium channel) thallium flux, FluoZin2; at 10 µM; stronger effect = higher value; submaximal glutamate (EC20) added with thallium.
`Cn1c(=O)c2c(nc(CN3CCc4ccccc4C3)n2CC(=O)c2ccccc2)n(C)c1=O` displayed a z-score of -0.969.

For `COc1cccc(CNCc2ccc(SC)cc2)c1OC`, the z-score was -0.19. With `O=C(NC(=S)Nc1ccccc1N1CCOCC1)c1ccco1` the figure was 9.71 (active); with `C=C(C)c1cccc(C(C)(C)NC(=O)Nc2ccc(C)cn2)c1`, -0.34. Regarding `CCOC(=O)Cc1csc(NC(=S)NC(=O)c2ccc(C)cc2)n1`, the z-score is 8.13 (active). `C=CCn1c(Cc2cccs2)nnc1SCC(=O)c1ccc2ccccc2c1` came in with a z-score of -0.708.

On to `Cc1ccc(-c2[nH]n3c(=O)c4c(nc3c2C)CCCC4)cc1`, for which the z-score is 11 (active). Molecule `Cc1ccc(C(=O)Nc2nnc(-c3ccco3)o2)cc1C` showed a z-score of 0.973.

`CCc1ccc(NC(=O)CCn2ccnc2C)cc1` registered a z-score of 0.306. With `O=C1NC(=O)[C@@H]2C3c4ccccc4C=CN3[C@H](C(=O)c3cccs3)[C@H]12` (stereo not given in full) the figure was -0.687; with `CCN1CCN(CCCNC(=O)c2cc3c(=O)[nH]c4ccccc4c3s2)CC1`, 0.477.

As for `Cc1ccc(CN(Cc2ccc(C)o2)C(=S)NCC(=O)O)cc1`, the z-score was determined as -0.00212. With `Fc1cc(F)c2nc(Nc3nc4c(F)cccc4s3)sc2c1`, the z-score is 9.18 (active).

For `Cc1ccc(-c2ccc(/C=C/C(=O)c3ccccc3)o2)cc1`, the z-score was -0.233. For the molecule `CCOc1ccc2c(c1)n(CO)c(=S)n2CO`, the z-score amounted to 0.0706. With `Cc1ccc(NC(=O)c2ccncc2)cc1[N+](=O)[O-]` the figure was -0.142. With `CCOC(=O)N1CCN(c2cc(=O)n(C3CCCCC3)c(=O)[nH]2)CC1` the figure was 0.0254.

`COc1ccc(CNC(=O)CCSCc2ccccc2Cl)c(OC)c1`: the z-score amounted to -0.407. With `CN(CCNC(=O)c1cc2c(=O)n(C)c3ccccc3c2n1C)Cc1ccccc1` the figure was 2.77. With `CCC(C)n1c(-c2ccco2)nc2nc3ccccc3nc21` (stereo not given) the figure was -1.06; with `COc1ccc(C(=O)Cn2nnc(-c3ccccc3F)n2)cc1`, -0.251; with `CCOc1ccccc1NC(=O)c1cccc(NC(=O)CC(c2ccccc2)c2ccccc2)c1`, -0.177. With `CS(=O)(=O)NCC(c1cccnc1)N1CCN(c2ccc(F)cc2)CC1` (stereo not given) the figure was -0.636; with `CCOCCc1nnc(NC(=O)c2cccc(F)c2)s1`, -0.243. In turn, `Cc1ccc(C)n1-c1ccc(C(=O)NN)cc1` registered a z-score of 2.5.

With `CC(C)c1ccc(-c2noc(C3CCCN(S(C)(=O)=O)C3)n2)cc1` (stereo not given), the z-score is 5.82 (active). In turn, `COc1ccccc1NC(=O)COc1ccc(Br)cc1CO` came in with a z-score of 2.95. Regarding `O=C(NNC(=O)c1sccc1-n1cccc1)c1ccccc1`, the z-score amounted to 0.869. `c1ccc2c(NC3CCCC3)nnc(NC3CCCC3)c2c1`: the z-score is 3.18 (active).

The molecule `O=c1ccc2cc(S(=O)(=O)Nc3ccc(F)cc3)ccc2o1` returned a z-score of -0.226. For `O=c1oc(-c2ccco2)nc2ccccc12` the value was -0.973; for `C=CCn1c(SCC(=O)c2ccc(Cl)s2)nc2ccccc2c1=O`, -0.205; for `Cc1ccc2nc(-c3ccc(Br)o3)oc(=O)c2c1`, -0.0466.

Turning to `COc1ccc(OC)c(Nc2ccc(Nc3cc(OC)ccc3OC)nn2)c1`, the z-score is -0.125. With `O=c1[nH]cnc2cc(Cl)ccc12` the figure was -0.0535; with `CC1CCN(c2c([N+](=O)[O-])c(=O)n(-c3ccccc3)c3ccccc23)CC1`, 0.00884. With `FC(F)Sc1ccc(NC(=S)NC2CCCCC2)cc1` the figure was -0.326; with `C=C(C)CNC(=S)Nc1cccc2cnccc12`, 3.1 (active). As for `CCOC(=O)c1ccc(NC(=O)c2ccccc2)cc1`, the z-score was -0.0754. For `Cc1nc(N)nc(OCC(F)(F)C(F)F)c1Br` the value was -0.145. Molecule `COc1ccc(C(C(=O)OCCN(C)C)c2ccccc2)cc1` (stereo not given) showed a z-score of 0.325. For `O=C(OCc1nc2ccccc2s1)C1CCN(S(=O)(=O)c2cccs2)CC1`, the z-score is 0.023. As for `Cc1ccc2ccc(S(=O)(=O)n3nc(C)cc3C)cc2c1`, the z-score amounted to -0.75.

`Cc1ccn2c(C(=O)N/N=C/c3ccc(CNC(=O)C(=O)Nc4ccc(C)c(C)c4)o3)c(C)nc2c1` returned a z-score of 0.623.

Turning to `CN(C)CCNC(=O)c1cc2c(s1)-c1ccccc1OC2`, the z-score was 3.28 (active).

`Cc1ccc(NS(=O)(=O)c2ccc3c(c2)C(=O)c2ccccc2C3=O)c(C)c1`: the z-score was -0.0521. For `O=C1[C@@H]2[C@H](C(=O)N1Cc1ccco1)[C@H]1C=C[C@@H]2C1` the value was -0.0939; for `S=c1nc(C2CC2)[nH]c2ccccc12`, 9.36 (active). As for `CCNCc1cc(Br)c(OCC(=O)Nc2ccccc2)c(OC)c1`, the z-score was determined as 1.18. Molecule `O=C(Nc1nnc(-c2ccc(Cl)cc2)o1)Nc1ccccc1Cl` returned a z-score of 1.85. For the molecule `CCN1C(=O)c2ccc(C(=O)NCc3ccccc3)cc2C1=O`, the z-score was -0.278. With `CCN(CCCNC(=O)CCNC(=O)Cn1ccc2ccccc2c1=O)c1ccccc1` the figure was -0.46; with `CCC(CC)COC(=O)C(C#N)c1nc2ccccc2nc1N1CCN(CC)CC1` (stereo not given), 2.72; with `CC(=O)N(c1ccccc1)c1nc(C)cc(C)c1C#N`, -0.111. For `COc1ccc(/C=C2\SC(c3ccc(C)cc3)=NC2=O)cc1OC` the value was -1.87; for `COc1ccc(N(CC(=O)NCc2ccccc2OC)S(=O)(=O)c2c(C)nn(C)c2C)cc1`, -0.153. For `CC1=NNC(=O)C1CCC(=O)N/N=C/C(Br)=C/c1ccccc1` (stereo not given) the value was -0.0952. `CCn1cc(C(=O)OCC(=O)c2cc(C)n(-c3ccccc3F)c2C)c(=O)c2ccc(C)nc21` had a z-score of -0.711.

`O=C(NC1CCCCC1)c1sc(N2CCOCC2)nc1-c1ccccc1` returned a z-score of 0.0133.

`CC1CCCN(CC(O)COc2ccc(Cl)cc2)C1` (stereo not given) displayed a z-score of 0.149. Turning to `Cc1ccc(OCC(=O)Nc2cccc(S(=O)(=O)N3CCCCC3)c2)c([N+](=O)[O-])n1`, the z-score was 0.216. For `Cn1c(C(=O)NCCN2CCOCC2)cc2c(=O)n(C)c3ccccc3c21` the value was -2.82; for `CN1CCN(C(=O)CN(c2cccc(Cl)c2)S(=O)(=O)c2ccccc2)CC1`, -0.681; for `O=C(CN1CCc2ccccc21)NC(=O)NCc1ccco1`, 0.562. `COc1ccc(C(=O)NCC(=O)NCC2COc3ccccc3O2)cc1` (stereo not given): the z-score was 1.

For the molecule `COc1ccc(NC(=O)CSc2nc3ccccc3c(=O)n2CCCN2CCCCC2)c(OC)c1`, the z-score was 3.69 (active). With `CC(=O)Nc1ccc(S(=O)(=O)NCCC(=O)Nc2ccc(C)c(Cl)c2)cc1` the figure was -0.0921. In turn, `COc1ccc(N(CC(=O)Nc2ccccc2SC)S(C)(=O)=O)cc1OC` showed a z-score of 0.573. Turning to `C=C1C2(C(=O)Nc3ccc(SC(F)F)cc3)CCC(C2)C1(C)C` (stereo not given), the z-score is 0.546. For `O=c1c2ccccc2nc(SCc2nnc(-c3ccccc3)o2)n1-c1ccc(F)cc1F`, the z-score was -0.56.
